Assay results as given in PubChem BioAssay (NCI).
About 83,000 compounds went through this panel and 20% of them were active in at least one assay; those are over-represented in the sample as a whole.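 Each cell line was grown in a 96-well plate and treated with one concentration of compound for 48 hours. Values below 10 were considered active.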 A number with no mark means an inactive call. The source made the active and inactive calls.

What follows are molecules tested on OVCAR-8 ovarian (assay: NCI-60 one-dose screen, 48 h (100 = growth as untreated, 0 = no growth, -100 = all killed)). Conditions: 10 µM unless noted.

SMILES	growth [%]
Oc1ccccc1/C=N/Nc1nc(N/N=C/c2ccccc2O)nc(N2CCOCC2)n1	12.7
IP(CCCSc1n(Cc2ccc3ccccc3c2)c(-c2ccccc2)c(-c2ccccc2)[n+]1Cc1ccc2ccccc2c1)(c1ccccc1)(c1ccccc1)c1ccccc1	38.6
Cn1cc(-c2nnc(N)nc2-c2cn(C)c3ccc(F)cc23)c2cc(F)ccc21	89.6
N/C(=N\OC(=O)CSc1nc2ccccc2s1)c1ccc(Cl)cc1	98

These molecules were tested on OVCAR-5 ovarian in the same assay as above. Conditions: 10 µM unless noted.

SMILES	growth
NS(=O)(=O)c1ccc(Nc2nc(N/N=C/c3ccc(F)cc3)nc(Nc3ccccc3)n2)cc1	75.3%
COc1ccc(-c2cc(-c3ccc(Cl)cc3)nc3nc(N)nn23)cc1	101%
COc1ccc(Cn2cc3c(c2-c2cc(OC)c(OC)c(OC)c2)CCCc2cnoc2-3)cc1	34.9%
CN(c1ccc(F)cc1)S(=O)(=O)c1ccc(-c2cnc(C3CC3)o2)cc1	49.5%
COC[C@]12CC[C@@H](C)[C@H](C)[C@H]1C1=CC[C@@H]3[C@@]4(C)CCCNC(C)(C)[C@@H]4CC[C@@]3(C)[C@]1(C)CC2	61.6%
C=C(C)[C@@H]1CC[C@]2(C(=O)ON)CC[C@]3(C)[C@H](CC[C@@H]4[C@@]5(C)C/C(=C/c6ccc(Br)cc6)C(=O)C(C)(C)[C@@H]5CC[C@]43C)[C@@H]12	86.5%
CN(c1ccc(Br)cc1)S(=O)(=O)c1ccc(-c2cnc(C3CC3)o2)cc1	46.7%
CCCCCCNC(=O)Oc1ccc(/C(=C(\C)c2ccc(Cl)cc2)c2ccc(OCCN(C)C)cc2)cc1	78.1%
C=C(C)[C@@H]1CC[C@]2(COS(C)(=O)=O)CC[C@]3(C)[C@H](CC[C@@H]4[C@@]5(C)CCCNC(C)(C)[C@@H]5CC[C@]43C)[C@@H]12	92.5%
O=C(NNc1nc2cc(F)ccc2n2cncc12)c1cnccn1	50%
CN1CCN(c2ccc3c(C(N)=O)c(NC(=O)c4ccc(C(C)(C)C)cc4)sc3c2)CC1	81.1%
NC(=O)C(=Cc1ccc(Cl)cc1)C(N)=O	78.2%
CCN1C(=O)N(CC)C2SC(N/N=C/C=C/c3ccccc3OC)=NC21 (configuration not stated)	37.7%
CC(=O)C1=NN(c2ccc(Cl)cc2)C(=O)CN1C	95%
CCOC(=O)c1c(NCC(=O)Nc2ccc(Br)cc2)sc2c1CCCC2	27.2%
CN1CCN(c2ccc3c(c2)nc(NNC(=O)c2ccncn2)c2cccn23)CC1	54%
CCOc1c(C#N)c(Nc2ccc(S(N)(=O)=O)cc2)c(C#N)c2nnc(C)n12	107%
O=c1[nH]c(CNc2ccc(NCc3c(-c4ccccc4)no[n+]3[O-])cc2)nc2c1cnn2-c1ccccc1	109%
C#CCOc1ccc(C(Nc2ccc(Cl)cc2)c2nnnn2C2CCCCC2)cc1 (configuration not stated)	85.5%

SMILES	growth
COc1cc(/C=N/Nc2ccnc3cc(Cl)ccc23)cc(OC)c1O	-5% (active)
COc1cc(C(=O)C[n+]2ccc3ccccc3c2)cc(OC)c1OC	102%
Cc1ccc(NC(=O)c2ccc(CN3CCN(C)CC3)c(I)c2)cc1Oc1ccc(-c2[nH]nc3ncnc(N)c23)cc1	95.8%
COc1ccc(Cn2cc3c(c2-c2ccccc2)CCCc2cnoc2-3)cc1	80.7%
N#Cc1c(NC(=O)c2ccc(F)c(Cl)c2)sc2c1CCC(=O)C2	-14.6% (active)
c1ccc(-c2c(-c3ccccc3)[n+](Cc3ccc4ccccc4c3)c(-c3ccccc3)n2Cc2ccc3ccccc3c2)cc1	-96.3% (active)
CCOC(=O)C1=C(C)N=C2Sc3ccccc3N2C1c1ccccc1 (configuration not stated)	102%
CCn1c2ccc(/C=N/NS(=O)(=O)CCN(C)C)cc2c2cc(/C=N/NS(=O)(=O)CCN(C)C)ccc21	100%
Cn1cc2c(c1)-c1c(sc3nc(-c4ccc(NC(=O)Nc5cc(C(C)(C)C)on5)cc4)cn13)CC2	74.8%
CCOC(=O)c1c(NC(=O)c2ccc(C(C)(C)C)cc2)sc2cc(OCCN3CCCCC3)ccc12	91.8%
COc1ccccc1/C=C/C=N/NC1=NC2C(S1)N(C)C(=O)N2c1ccccc1 (configuration not stated)	33.3%
CC1(C)CC[C@]2(C(=O)O)CC[C@]3(C)C(=CCC4[C@@]5(C)C[C@@H](O)[C@@H]6OC(c7cccc([N+](=O)[O-])c7)OC[C@@]6(C)C5CC[C@]43C)C2C1 (some centres not stated)	97.2%
CN(C)c1ncc(/C=C2\SC(=S)N(Cc3ccccc3Cl)C2=O)s1	87.9%
O=C(/C=C1\C=CN(CCCCO)c2ccccc21)n1ccc2ccccc21	102%
C#C[C@]1(O)CC[C@H]2[C@@H]3CC=C4c5sc(Nc6nc(C)cc(OC)n6)nc5CC[C@]4(C)[C@H]3CC[C@@]21C	78.8%
Oc1ccccc1/C=N/Nc1nc(N/N=C/c2ccccc2O)nc(N2CCOCC2)n1	37%
IP(CCCSc1n(Cc2ccc3ccccc3c2)c(-c2ccccc2)c(-c2ccccc2)[n+]1Cc1ccc2ccccc2c1)(c1ccccc1)(c1ccccc1)c1ccccc1	58.5%
Cn1cc(-c2nnc(N)nc2-c2cn(C)c3ccc(F)cc23)c2cc(F)ccc21	103%
N/C(=N\OC(=O)CSc1nc2ccccc2s1)c1ccc(Cl)cc1	100%
